Where “and” joins values, the source holds several entries; their conditions need not be identical. Equal entries are not always repeated. In all, about 5,500 compounds went through this assay and about 2,000 (36%) were called active. About 18% were inconclusive and are not listed. Rule as the data show it: active = normalized growth mostly below about 0.91 (no sharp cut-off); inconclusive = no clear call, values can overlap the other calls; inactive = mostly above about 0.92. The list shows a part of the results.
Test: chemical genetic growth profiling, strain panel (AID 1159580);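 also: tested at 20 µM; growth read once vehicle control cultures reached saturation at 30 °C; 1 = growth at the plate median or of vehicle wells; lower values mean less growth of the strain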
Conditions: S. cerevisiae deletion strains, growth OD

Measured: normalized growth

COCCOC(=O)C1=C(C)NC(C)=C(C(=O)OC(C)C)C1c1cccc([N+](=O)[O-])c1 (stereo not given)
inactive: locus YAL013W, strain DEP1, active compounds read low 1.01 | locus YAL021C, strain ccr4, active compounds read low 1.04 | locus YAL026C, strain drs2, active compounds read low 1.02 | locus YAL030W, strain snc1, active compounds read low 1.02 | locus YAL040C, strain CLN3, active compounds read low 1 | locus YBL061C, strain skt5, active compounds read low 1.02 | locus YBR009C, strain hhf1, active compounds read low 0.988 | locus YBR021W, strain FUR4, active compounds read low 1.01 | locus YBR023C, strain chs3, active compounds read low 1.02 | locus YBR171W, strain sec66, active compounds read low 1.02 | locus YBR229C, strain ROT2, active compounds read low 0.999 | locus YBR231C, strain swc5, active compounds read low 0.996 | locus YBR279W, strain paf1, active compounds read low 0.992 | locus YCL011C, strain gbp2, active compounds read low 1.02 | locus YCL016C, strain dcc1, active compounds read low 1.01 | locus YCL029C, strain bik1, active compounds read low 1.02 | locus YCL061C, strain MRC1 (second series), active compounds read low 1.01 | locus YCL069W, strain vba3, active compounds read low 1.02 | locus YCR088W, strain abp1, active compounds read low 1.01 | locus YDL005C, strain med2, active compounds read low 1.01 | locus YDL035C, strain GPR1, active compounds read low 1.01 | locus YDL040C, strain nat1, active compounds read low 0.999 | locus YDL074C, strain BRE1, active compounds read low 0.996 | locus YDL101C, strain DUN1, active compounds read low 1.01 | locus YDL134C, strain PPH21, active compounds read low 1.01 | locus YDL185W, strain tfp1, active compounds read low 1.02 | locus YDL192W, strain arf1, active compounds read low 1.02 | locus YDR001C, strain nth1, active compounds read low 1.01 | locus YDR069C, strain doa4, active compounds read low 0.982 | locus YDR101C, strain arx1, active compounds read low 1.01 | locus YDR137W, strain rgp1, active compounds read low 0.925 | locus YDR150W, strain NUM1, active compounds read low 1.01 and 0.999 | locus YDR159W, strain sac3, active compounds read low 0.967 | locus YDR162C, strain NBP2, active compounds read low 0.992 | locus YDR195W, strain ref2 1.01 | locus YDR297W, strain sur2, active compounds read low 1.01 | locus YDR318W, strain mcm21, active compounds read low 1.01 | locus YDR334W, strain swr1, active compounds read low 1 | locus YDR335W, strain msn5, active compounds read low 1.01 | locus YDR363W, strain ESC2, active compounds read low 1.01 | locus YDR388W, active compounds read low 1.01 | locus YDR392W, strain spt3, active compounds read low 0.977 | locus YDR502C, strain sam2, active compounds read low 1 | locus YEL003W, strain gim4, active compounds read low 1.01 | locus YEL037C, strain rad23, active compounds read low 1.01 | locus YEL061C, strain CIN8 (second series), active compounds read low 1 | locus YEL061C, strain CIN8, active compounds read low 1 | locus YER002W, strain NOP16, active compounds read low 0.993 | locus YER015W, strain faa2, active compounds read low 1.01 | locus YER016W, strain bim1, active compounds read low 0.989 | locus YER110C, active compounds read low 1.02 | locus YER111C, strain swi4, active compounds read low 1.02 | locus YER155C, strain BEM2 (second series), active compounds read low 1.03 | locus YER155C, strain BEM2, active compounds read low 1.02 | locus YER167W, strain BCK2, active compounds read low 1.01 | locus YFR010W, strain ubp6, active compounds read low 1.01 | locus YGL078C, strain dbp3, active compounds read low 1.01 | locus YGL086W, strain mad1, active compounds read low 0.992 | locus YGL167C, strain pmr1, active compounds read low 1 | locus YGL173C, strain kem1, active compounds read low 1.01 | locus YGL227W, strain vid30, active compounds read low 1.03 | locus YGL240W, strain doc1, active compounds read low 0.984 | locus YGL248W, strain PDE1, active compounds read low 1 | locus YGL253W, strain hxk2, active compounds read low 1.01 | locus YGR078C, strain PAC10, active compounds read low 1 and 0.918 | locus YGR135W, strain pre9, active compounds read low 0.997 | locus YGR229C, strain SMI1, active compounds read low 1 | locus YGR252W, strain gcn5, active compounds read low 0.961 | locus YHR013C, strain ard1, active compounds read low 1.02 | locus YHR027C, strain rpn1, active compounds read low 1.01 | locus YHR030C, strain SLT2, active compounds read low 1.01 and 0.955 | locus YHR079C, strain IRE1 (second series), active compounds read low 1 | locus YHR079C, strain IRE1, active compounds read low 0.95 | locus YHR094C, strain hxt1, active compounds read low 1.01 | locus YHR129C, strain ARP1, active compounds read low 0.999 | locus YHR142W, strain chs7, active compounds read low 1.04 | locus YHR200W, strain rpn10, active compounds read low 1.02 | locus YIL066C, strain RNR3, active compounds read low 1.01 | locus YIL073C, strain SPO22, active compounds read low 1.04 | locus YIL125W, strain kgd1, active compounds read low 1.01 | locus YIR030C, strain dcg1, active compounds read low 1.01 | locus YJL092W, strain hpr5, active compounds read low 1.02 | locus YJL095W, strain BCK1 (second series), active compounds read low 1.02 | locus YJL095W, strain BCK1, active compounds read low 1 and 0.972 | locus YJL115W, strain asf1, active compounds read low 1.02 | locus YJL129C, strain trk1, active compounds read low 0.987 | locus YJL134W, strain LCB3, active compounds read low 1.01 | locus YJL154C, strain vps35, active compounds read low 1 | locus YJL164C, strain tpk1, active compounds read low 1.02 | locus YJL166W, strain qcr8, active compounds read low 1.02 | locus YJL168C, strain set2, active compounds read low 1.01 | locus YJL187C, strain SWE1 (second series), active compounds read low 1 | locus YJL187C, strain SWE1, active compounds read low 1.01 | locus YJR043C, strain POL32, active compounds read low 0.999 | locus YJR066W, strain TOR1, active compounds read low 0.946

Source: PubChem BioAssay AID1159580 (chemical genetic matrix, 2015)
